The list is not random: actives were taken first. Their share in the collection is about 3.3%.
NPSR antagonist: antagonists of human neuropeptide S receptor cAMP signaling. Q6W5P4. CHO-NPSR cells, cAMP TR-FRET, antagonist mode. Potency, µM (series often up to 38.3 µM), for inactives: top-dose activity change, negative = inhibition, most hits filed as inhibitors. actives 1% (n = 220,000); note: nearly all actives have a fitted effect of over 50% in size
Target sequence (Q6W5P4 whole entry, looked up): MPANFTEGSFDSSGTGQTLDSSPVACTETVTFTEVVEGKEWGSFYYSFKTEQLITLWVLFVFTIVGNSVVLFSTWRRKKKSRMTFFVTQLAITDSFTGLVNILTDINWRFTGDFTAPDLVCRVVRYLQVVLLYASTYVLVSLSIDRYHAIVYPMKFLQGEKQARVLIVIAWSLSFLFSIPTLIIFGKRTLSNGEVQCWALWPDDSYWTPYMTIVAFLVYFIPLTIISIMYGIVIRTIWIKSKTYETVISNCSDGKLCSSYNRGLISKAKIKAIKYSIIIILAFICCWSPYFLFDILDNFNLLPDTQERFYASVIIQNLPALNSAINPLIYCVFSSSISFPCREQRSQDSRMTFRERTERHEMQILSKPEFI
Tau fibril ThT: inhibitors of human tau fibril formation, thioflavin T binding; P10636; actives 2.1% (n = 270,000); Potency, µM (doses to about 57.4 µM), for the others: top-dose activity, negative = inhibition, actives largely listed as inhibitors; AID 1460; recombinant tau K18 P301L, heparin-induced fibrillization, ThT fluorescence; note: nearly all actives have a fitted effect of over 55% in size
Target sequence (P10636 561-689 P618L limits assumed): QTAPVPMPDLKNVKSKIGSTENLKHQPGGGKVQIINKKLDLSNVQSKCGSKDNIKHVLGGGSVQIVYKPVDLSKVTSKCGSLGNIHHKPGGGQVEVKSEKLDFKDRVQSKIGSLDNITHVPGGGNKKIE
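Heparin-induced fibrillization of the P301L-mutant K18 repeat-domain fragment of human tau was followed by ThT binding in quantitative high-throughput format.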
Luc counter: Kinase-Glo luciferase inhibition (counter-screen) | Q27757 | Kinase-Glo luciferase, ATP luminescence, 8 min | Potency, µM (highest dose often 38.3 µM), inactives show top-dose activity change, negative = inhibition, usual class: inhibitors | actives 0.28% (n = 200,000); note: nearly all actives have a fitted effect of over 60% in size
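Kinase-Glo luciferase light output from ATP and luciferin was measured with 10 uM ATP, within the enzyme's linear range. Buffer: 50 mM imidazole pH 7.2, 50 mM KCl, 7 mM MgCl2, 0.01% Tween 20, 0.05% BSA; luminescence read after 8 min at ambient temperature.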
Tau fibril FP: inhibitors of human tau fibril formation. AID 1468. actives 0.39% (n = 280,000). Potency, µM (titrated, usually from 57.7 µM), inactives show top-dose activity, negative = inhibition, usual class: inhibitors. K18 P301L tau heparin fibrillization, Alexa594 FP, 6 h; note: nearly all actives have a fitted effect of over 55% in size
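Steps: dispense K18 P301L tau (15 uM plus 0.24 uM Alexa 594 tracer, final) in pH 7 sodium acetate; add compound; add heparin (20 uM final); incubate 6 hr, 37 C; add ThT (30 uM final); after 1 hr ambient, read FP.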
Tau fluor counter: counter-screen for tau fibril formation inhibitors; AID 1463; tau K18 P301L Alexa594 fluorescence, heparin fibrillization; actives 0.93% (n = 280,000); Potency, µM (titrated, usually from 57.7 µM), for inactives: at the highest dose activity change, negative = decrease; note: nearly all actives have a fitted effect of over 55% in size
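Human tau K18 P301L (15 uM unlabeled, 0.24 uM Alexa 594-labeled) in 100 mM sodium acetate pH 7 with 20 uM heparin, 6 hr at 37 C. ThT 30 uM added, 1 hr ambient; Alexa 594 FP and total fluorescence read at 555/632 nm.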
The depositor's hits bear a star; ? = inconclusive; . = not tested or not shown; [ ] = remark or other dose. Calls come from the whole dose curve; as a rule, active = well fitted curve in the direction sought with a large enough effect; inconclusive = small, poorly fitted or top-dose-only effect, or another doubt; inactive = no such curve, though single readings can be large; an effect the other way counts as inactive or inconclusive. % is set by controls: 0 for no effect and ±100 for the full control effect; potency is the fitted concentration of half-maximal effect.

SMILES	NPSR antagonist	Tau fibril ThT	Luc counter	Tau fibril FP	Tau fluor counter
CCSCCc1nnc(NC(=O)Nc2cccc(C(F)(F)F)c2)s1	-36%	6%	1%	11µM*	?
Cc1ccccc1NC(=S)NC(NC(=O)COc1ccccc1)C(Cl)(Cl)Cl (stereo unspecified)	-16%[46.1 µM]	14µM*	.	?	-19%
CCN1CCN(c2ccc(NC(=O)CCc3c(C)nc4c(-c5ccc(F)cc5)c(C)nn4c3C)cc2)CC1	-23%	?	-1%	2%	18µM*[quencher]
COc1ccc(-c2cc(-c3ccccc3)c(C#N)c(=S)[nH]2)cc1	13µM*	?	1%	1%	-2%
CC/C(=N\Nc1ccccc1[N+](=O)[O-])c1ccc(O)cc1	50%	1.8µM*	-6%	-11%	4.5µM*[quencher]
CC1CCN(S(=O)(=O)c2ccc(N3CCCCS3(=O)=O)cc2)CC1	.	8%	.	-8%	3%
CN1C(=O)c2ccccc2Sc2ccc(NC(=O)NC3CC3)cc21	-6%[46.1 µM]	-19%	-8%	-1%	-22%
O=C(CSc1nc2c(c(=O)[nH]1)CN(Cc1ccc3c(c1)OCO3)CC2)Nc1ccc(F)cc1	.	-15%	.	1%	-13%
Cc1cccc(CN2C(=O)N/C(=C/c3ccc(C)s3)C2=O)c1	-11%[46.1 µM]	?	-4%	8%	-26%
Cc1ccc2c(c1)sc(C)[n+]2CCCS(=O)(=O)[O-]	18%	?	-7%	-16%	3%
Cc1ccc(C2C3CSCC=C3C(C#N)=C(N)C2(C#N)C#N)cc1 (stereo unspecified)	-4%[46.1 µM]	20µM*	-1%	?	-29%
O=C1C(NS(=O)(=O)c2cccs2)=C(N2CCN(c3cccc(C(F)(F)F)c3)CC2)C(=O)c2ccccc21	10µM*	4.5µM*	-13%	-2%	7.1µM*[quencher]
Cc1ccc(C(O)C2=CCCC2=O)cc1 (stereo unspecified)	.	-4%	1%	11%	0%
O=C(Nc1ccccc1)c1cc2ccccc2o1	0%[46.1 µM]	-2%	13µM*	5%	-1%
COc1ccc(C2CC(=O)N3CN(c4ccc(C)c(Cl)c4)CSC3=C2C#N)cc1OC (stereo unspecified)	-9%[46.1 µM]	14µM*	-1%	22µM*	-28%
CCOC(=O)c1c(-c2ccc(C)cc2)csc1NC(=O)c1cc2ccccc2oc1=O	10µM*	-16%	-1%	5%	-1%
Cc1ccccc1/C=N/Nc1nc2ccccc2[nH]1	-40%	?	2%	5%	?
CCN1C(=O)c2ccccc2S(=O)(=O)c2ccc(C(=O)NCc3ccc(C)cc3)cc21	.	2%	.	-9%	-28%
CC1(C)N=C(SCc2ccc(F)cc2)c2ccccc2N1	.	?	.	-5%	11µM*[quencher]
COc1cc2c(cc1OC)C(c1ccc(-c3ccc(Cl)c(Cl)c3)o1)=NCC2	?	11µM*	-23%	13%	?
FC(F)(F)c1cccc(NC(=S)NNC(=S)Nc2cccc(C(F)(F)F)c2)c1	?	28µM*	.	?	10µM*[quencher]
Cc1ccc(-c2[nH]c3ccccc3c2SCCNC(=O)c2ccc(S(=O)(=O)N(C)C)cc2)cc1	.	-2%	.	8%	?
CC(C)=NNc1nc2c(c(=O)n(C)c(=O)n2C)n1C	-20%	?	.	-9%	-25%
Clc1ccc(CN2CCC(CNc3ncnc4onc(-c5ccc(Cl)cc5)c34)CC2)cc1	.	-7%	.	-6%	-19%
CCN(CC)c1ccc(NC(=O)COCc2cc(-c3ccc4c(c3)OCO4)on2)c(C)c1	.	2.8µM*	.	10%	?
SMILES	NPSR antagonist	Tau fibril ThT	Luc counter	Tau fibril FP	Tau fluor counter
O=C(Nc1ccccc1OCc1cc(=O)n2ccccc2n1)c1cccc(Br)c1	.	-6%	.	-4%	1%
Cc1ccc(-c2nn3c(=O)cc(CN4CCN(C(=O)c5ccc(C(C)(C)C)cc5)CC4)nc3s2)cc1	.	?	.	4%	3%
Nc1nc(Nc2ccccc2)nc(NCc2ccco2)c1[N+](=O)[O-]	-8%	?	-1%	?	13µM*[quencher]
O=C1/C(=C\c2ccc(-c3ccccc3Cl)o2)SC(=S)N1CC1CCCO1 (stereo unspecified)	2%[46.1 µM]	?	0%	1%	-14%
CC(=O)c1cccc(Nc2nc(-c3ccccc3Cl)nc3ccccc23)c1	.	-6%	.	?	?
CCCC[C@@H](C=O)NC(=O)[C@H](CC(C)C)NC(=O)OCc1ccccc1	.	?	.	1%	-7%
O=C(Nc1ccc(Cl)c(S(=O)(=O)Nc2ccccc2Cl)c1)c1cccs1	-26%	-6%	2%	?	25µM*[quencher]
COCCCNC(=O)/C(C#N)=C/c1ccc(OCC(=O)O)c(OC)c1	7%	-18%	-2%	3%	-16%
CCOC(=O)C1=C(C)N=C2c3ccccc3C(=O)C2C1c1ccc(Cl)cc1 (stereo unspecified)	?	?	-3%	1%	7.9µM*[quencher]
Cc1ccc(C(=O)Nc2cccc(C(=O)OCc3cc(=O)n4nc(C5CC5)sc4n3)c2)cc1	.	?	.	?	6%
CC1CCCN(C(=S)Nc2ccc(F)cc2)C1 (stereo unspecified)	-9%	6%	1%	3%	7%
[O-][n+]1c2c(nn1-c1ccccc1)/C(=N/O)CCC2	12%	-14%	-3%	-2%	-9%
COc1ccc(C2c3c(ncn(CCCN4CCOCC4)c3=N)Oc3ccc4ccccc4c32)cc1OC (stereo unspecified)	10µM*	-5%	.	-3%	-10%
C=CCn1c(=O)/c(=C2/Sc3cc(OC)ccc3N2C)s/c1=C1\C(=O)N(CC)C(=S)N1C	12%	10µM*	-15%	19%	-20%
O=[N+]([O-])c1ccc(C2Nc3cccc4cccc(c34)N2)cc1	-15%	14µM*	-4%	?	13µM*[quencher]
NNc1nc2sc3c(c2c(=O)n1Cc1ccccc1)CCC3	-4%	?	.	-2%	-21%
CC(=O)c1ccc(NC(=O)Nc2ccc3c(c2)N(C)C(=O)CS3)cc1	-7%[46.1 µM]	?	1%	-3%	13µM*[quencher]
CCC(Sc1nc(-c2ccc(F)cc2)nc2c1Cc1c(CO)cnc(C)c1O2)C(=O)Nc1ccc(F)cc1 (stereo unspecified)	.	-4%	.	-11%	-10%
CCC(C(=O)Nc1cc(-c2nc3cccnc3s2)ccc1C)c1ccccc1 (stereo unspecified)	.	-12%	.	-7%	-23%
O=C(NCCO)c1ccc2nc(-c3ccco3)c(-c3ccco3)nc2c1	-16%[46.1 µM]	16µM*	-1%	?	14µM*[quencher]
CC(C)(C)c1ccc(/C=N/Nc2cccc(C(=O)O)c2)cc1	-1%	?	-2%	9%	-5%
Cc1cccc(OCCCn2c(CO)nc3ccccc32)c1	-15%	.	.	.	.
C/C(=N\OC(=O)c1ccc(F)cc1)c1nccs1	-2%[46.1 µM]	-3%	-26%	7%	-3%

Screening results: PubChem BioAssay, National Center for Advancing Translational Sciences (NCATS)
